DAX1 inh-1: inhibitors of DAX1 repression of SF-1 activated StAR promoter; HEK293T StAR-luciferase reporter, SF-1/DAX-1 repression relief; inhibition, % at 6.8 µM; 370,000 tested, 1.1% active;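 active means inhibition above the mean over all tested compounds plus 3 SD, cut at about 3.6% in these data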;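 further: 0% = DAX-1 cells with DMSO and 100% = cells lacking DAX-1 with DMSO; higher inhibition means more luminescence from relief of DAX-1 repression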
hcDAF12 agonist: H. contortus DAF-12 activation, primary screen; 370,000 tested, 1.4% active; HEK293 hcDAF-12 lit1-tk-luc reporter, luminescence; 0% DMSO, 100% Δ7-dafachronic acid; activation, % at 6.8 µM; AID 652067;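 active means activation above the mean of all tested compounds plus 3 SD, cut at about 5.5% in these data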;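 further: 100% = response to 3 µM Δ7-dafachronic acid high control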
DAX1 inh-2: inhibitors of human orphan nuclear receptor DAX1 (NR0B1) | P51843 | HEK293 Gal4-DAX1 luciferase reporter, luminescence | inhibition, % at 6.75 µM | 340,000 tested, 0.99% active;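 active means inhibition above the mean over all tested compounds plus 3 SD, cut at about 4.2% in these data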;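 further: 0% = DAX1-transfected cells with DMSO and 100% = empty-vector control cells with DMSO; inhibition shows as a rise in luminescence from relieved DAX1 repression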
Target sequence (P51843 207-470 limits assumed): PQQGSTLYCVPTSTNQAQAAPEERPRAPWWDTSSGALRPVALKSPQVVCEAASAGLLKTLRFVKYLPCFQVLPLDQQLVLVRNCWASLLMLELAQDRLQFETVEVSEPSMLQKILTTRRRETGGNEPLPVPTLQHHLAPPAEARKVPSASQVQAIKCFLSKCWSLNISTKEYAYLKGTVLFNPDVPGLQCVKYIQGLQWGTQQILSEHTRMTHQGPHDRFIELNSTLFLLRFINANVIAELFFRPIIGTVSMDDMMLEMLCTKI
ssDAF12 agonist: activates DAF-12 receptor from parasite S. stercoralis | HEK293 ssDAF-12/GRIP1 lit1-tk-luc reporter, luminescence; % of 3 µM dafachronic acid response | activation, % at 6.8 µM | 370,000 tested, 1% active | AID 652126;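 active means activation above the mean over all tested compounds plus 3 SD, cut at about 0.9% in these data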;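 further: 0% = DMSO-only wells and 100% = 3 µM delta7-dafachronic acid wells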
hgDAF12 agonist: activates the H. glycines DAF-12 receptor ligand-binding domain; HEK293 GAL4-hgDAF12 UAS-luciferase reporter, agonist luminescence; normalized to butyrate control; activation, % at 6.8 µM; 370,000 tested, 1.8% active; AID 687014;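 active means activation above a cutoff set at the mean of all screened compounds plus 3 SD, cut at about 10% in these data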;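 further: 0% = DMSO wells and 100% = sodium butyrate wells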
Starred values were filed as active, the others as inactive; x = no result given. A selection: hits, their analogues and other compounds. The true share with any hit is near 4.1%.

SMILES	DAX1 inh-1	hcDAF12 agonist	DAX1 inh-2	ssDAF12 agonist	hgDAF12 agonist
O=C(Nc1cccc(O)c1)c1cc(-c2ccc3c(c2)OCO3)on1	2	3	-5	-1	7
COc1ccc2c(CN(Cc3ccccc3)Cc3ccccc3)cc(=O)oc2c1	-1	-1	x	-1	1
N/C(=N\OC(=O)COc1ccccc1)c1ccncc1	0	-1	5.3*	-1	4
COc1ccc(Nc2nc(-c3ccccc3)nc3ccccc23)c(OC)c1	-1	-1	0	-1	0
Cc1nc(NC(=O)CSc2nnc(C3CC3)n2C)sc1C(=O)N(C)C	2	2	1	-1	1
COC(=O)CSc1nc(C)c2c(n1)CCCC2	1	-1	4.6*	-1	0
CCOc1ccc2c(c1)C(=O)c1cc(OCC(=O)O)ccc1-2	0	0	1	-1	-2
CC(=O)NCCc1nc2cc(NC(=O)c3ccc(Cl)cc3)ccc2n1C	2	2	2	-1	11*
O=C(N/N=C/c1cc([N+](=O)[O-])ccc1O)NC12CC3CC(CC(C3)C1)C2	-2	-5	-1	-3	-8
CN1CCN(CC(O)COc2ccccc2)CC1 (configuration not stated)	1	5	2	0	13*
Cc1[nH]n(-c2ccccc2)c(=O)c1C(c1ccc(C(=O)O)cc1)c1c(C)[nH]n(-c2ccccc2)c1=O	0	2	0	2.1*	-5
CCC(=O)N1C(C(=O)N2CCCC2)CSC1c1ccc(OC)cc1 (configuration not stated)	0	-1	4.3*	-1	1
NNc1ncnc2sc3c(c12)CCC3	1	4	6.3*	1	12*
Cc1nc(-c2ccc(NC(=O)CC(C)C)cc2)cs1	1	4	1	-1	13*
Cc1ccccc1NC(=O)c1cnn(-c2ccccc2)c1C	1	1	4	1	12*
CN(C)CCCNc1oc(-c2ccccc2)nc1C#N	0	-2	1	-2	0
O=C(Nc1nc2ccc(Cl)cc2s1)c1ccc(Br)o1	1	0	1	-1	6
COc1cccc(C(=O)NCCN2C(=O)C3C4C=CC(C4)C3C2=O)c1 (configuration not stated)	1	0	x	-1	3
CCOC(=O)[C@@]12CCCC=C1N(CCc1ccc(Cl)cc1)C(=O)[C@H]2CC(=O)NCCc1ccccc1OC	0	3	x	-1	0
O=C1CCC2(CCC(c3ccccc3)CC2)N1CC[C@@H](O)c1ccccc1 (some centres not stated)	x	-3	x	-2	3
Cc1cccc(NC(=O)c2cc(S(=O)(=O)N(C)c3ccc(F)cc3)ccc2Cl)n1	-3	-1	-1	-2	-2
CN1CCN(CC(=O)NN(Cc2ccccc2)c2ccccc2)CC1	0	0	4.5*	-1	-3
CCOc1ccc(C(=O)Nc2ccc3c(c2)OCCO3)cc1	2	5.9*	-1	0	12*
O=C(NCCCN1CCOCC1)C(=O)N/N=C/c1ccc2c(c1)OCO2	0	-1	4.4*	-1	-1
CC(=O)c1ccc(NC(=O)C(C)OC(=O)c2ccc(NS(=O)(=O)c3ccc(F)c(F)c3)cc2)cc1 (configuration not stated)	0	1	-1	-2	0
SMILES	DAX1 inh-1	hcDAF12 agonist	DAX1 inh-2	ssDAF12 agonist	hgDAF12 agonist
N#Cc1c2c(c(Nc3ccc(F)cc3)n3c1nc1ccccc13)CCCC2	-1	-2	0	-1	11*
NS(=O)(=O)c1ccc2nc(NC(=O)CS(=O)(=O)c3ccccc3)sc2c1	0	0	0	0	2
O=C(NN1C(=O)c2ccccc2NC1c1ccccn1)c1ccc([N+](=O)[O-])cc1 (configuration not stated)	0	-2	-2	1.0*	1
O=C(NC1CCCC1)C1c2ccccc2OCC(=O)N1Cc1ccccn1 (configuration not stated)	-1	-1	x	-1	0
CC(=O)CSc1nnc(-c2ccc(S(=O)(=O)N3CCOCC3)cc2)n1C	0	0	5.4*	-1	0
CCc1ccc(NC(=O)c2ccccc2NC(=O)C2CCCO2)cc1 (configuration not stated)	2	3	0	0	13*
COc1ncnc2c1cnn2-c1ccccc1	0	-1	1	-1	2
N=C(N)c1ccc(/C=C/c2ccc(C(=N)N)cc2O)cc1	0	-2	5.1*	-1	2
COc1ccc(C(=O)CSc2nnc(-c3ccc(C)cc3)o2)cc1	0	0	1	-1	1
CN(C)c1ccc(/C=C/c2cccc[n+]2[O-])cc1	1	6.3*	x	-1	5
COC(CNC(=O)c1ccc2nc3ccccc3c(=O)n2c1)OC	0	5.7*	0	-1	4
CCc1ccc(C(=O)NC(=S)Nc2ccc3c(c2)OCCO3)cc1	3	3	3	0	12*
COCC(=O)Nc1ccc(OC)c(Cl)c1	0	-1	1	-1	-2
COc1ccccc1-c1cc(C(=O)NC(C)C)no1	2	5	1	0	8
Cc1ccc(-c2nc3cccnc3s2)cc1NS(=O)(=O)c1ccc2c(c1)OCCO2	-1	4	1	0	3
CCCCCCN1CCS(=O)(=O)N(Cc2ccc(Cl)cc2)C(C(=O)OC)C1 (configuration not stated)	0	0	x	-1	-2
CN(C)S(=O)(=O)c1cc(NC2CC(=O)N(c3ccc(F)cc3)C2=O)ccc1Cl (configuration not stated)	0	-1	10*	-1	-3
Cc1ccc(S(=O)(=O)N2C[C@H]3C(=O)C[C@@H](c4ccccc4)N(S(=O)(=O)c4ccc(C)cc4)[C@H]3C[C@H]2c2ccc(Cl)cc2)cc1	-1	-2	-1	0	0
COc1ccc(NC(=O)COC(=O)C2CC2)cc1S(=O)(=O)N1CCCCC1	2	-1	0	-1	-2
CC(=Nc1ccccc1)C1=C(O)CCCC1=O	0	1	5.2*	-1	-1
CCOC(=O)COC(=O)c1ccc(O)cc1	0	2	0	-1	0
O=C(NC1C2CC3CC(C2)CC1C3)c1ccc(Br)o1 (configuration not stated)	0	-2	0	0	-2
CCCCNCc1cc2ccccc2o1	1	1	4.5*	-1	-5
Cc1cccc(-n2c(Cc3cc(=O)[nH]c(=O)[nH]3)nnc2SCC(=O)N2CCc3ccccc32)c1	0	6.2*	1	-1	3
Oc1ccc(/C=N/N2CCCCC2)c(O)c1O	0	-6	0	-1	-3
CCCC(=O)Nc1ccc(C#Cc2ccccc2)cc1	2	-1	1	-1	12*
CCN(CC)C(=O)c1cc2c(=O)n3ccccc3nc2s1	2	6.5*	0	0	10

Screens as filed in PubChem.
